{"source": "PubChem BioAssay (NCI)", "key": {"[1]": {"assay": "NCI Yeast Anticancer Drug Screen. Data for the rad52 strain (AID 147);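 note: 0% = growth of vehicle-treated control cultures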", "conditions": "S. cerevisiae rad52 mutant growth inhibition, stronger effect = higher value", "how_it_was_run": "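Vehicle-treated cultures served as the reference for growth inhibition of compound-exposed yeast bearing a DNA repair mutation.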"}, "[2]": {"assay": "NCI Yeast Anticancer Drug Screen. Data for the wt1 strain (AID 149);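 note: 0% = growth of vehicle-treated wt1 cultures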", "conditions": "S. cerevisiae wt1 strain (SPY 50644) growth inhibition, stronger effect = higher value", "how_it_was_run": "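Vehicle-normalised growth inhibition; strain wt1; compound exposure.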"}, "[3]": {"assay": "NCI Yeast Anticancer Drug Screen. Data for the mgt1 strain (AID 153)", "conditions": "S. cerevisiae mgt1 mutant growth inhibition, stronger effect = higher value", "how_it_was_run": "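mgt1 strain exposed; growth vs vehicle control recorded as inhibition.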"}, "[4]": {"assay": "NCI Yeast Anticancer Drug Screen. Data for the rad50 strain (AID 155);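 note: 0% = growth of vehicle-only cultures of the same strain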", "conditions": "S. cerevisiae rad50 strain growth inhibition, stronger effect = higher value", "how_it_was_run": "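A DNA repair-deficient yeast mutant serves as the test organism; compound-induced growth inhibition is calculated against vehicle-treated cells.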"}, "[5]": {"assay": "NCI Yeast Anticancer Drug Screen. Data for the mec2-1 strain (AID 157)", "conditions": "S. cerevisiae mec2-1 strain, stronger effect = higher value", "how_it_was_run": "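Vehicle-treated cultures served as reference for growth inhibition of compound-exposed mec2-1 yeast.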"}, "[6]": {"assay": "NCI Yeast Anticancer Drug Screen. Data for the rad14 strain (AID 159);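 note: 0% = growth of vehicle-treated control cultures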", "conditions": "S. cerevisiae rad14 strain growth inhibition, stronger effect = higher value", "how_it_was_run": "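Vehicle-treated cultures served as the baseline for growth inhibition of a DNA repair-mutant yeast strain exposed to each compound.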"}, "[7]": {"assay": "NCI Yeast Anticancer Drug Screen. Data for the sgs1 mgt1 strain (AID 161);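 note: 0% = growth of cultures given vehicle only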", "conditions": "S. cerevisiae sgs1 mgt1 strain, stronger effect = higher value", "how_it_was_run": "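Test agents were incubated with a DNA-repair-mutant yeast strain. Growth was then read and compared against vehicle-treated controls.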"}, "[8]": {"assay": "NCI Yeast Anticancer Drug Screen. Data for the CLN2oe strain (AID 163);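 note: 0% = growth of vehicle-only control cultures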", "conditions": "S. cerevisiae CLN2oe strain, stronger effect = higher value", "how_it_was_run": "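Inhibition relative to vehicle-treated yeast is reported. Cells: strain with genetic alteration in cell-cycle control, grown with compound.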"}, "[9]": {"assay": "NCI Yeast Anticancer Drug Screen. Data for the cln2 rad14 strain (AID 165);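 note: 0% = growth equal to vehicle treated cultures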", "conditions": "S. cerevisiae cln2 rad14 strain, stronger effect = higher value", "how_it_was_run": "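Each compound was tested on cln2 rad14 yeast. Inhibition of growth was calculated against vehicle-exposed controls.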"}, "[10]": {"assay": "NCI Yeast Anticancer Drug Screen. Data for the bub3 strain (AID 167)", "conditions": "S. cerevisiae bub3 mutant strain, stronger effect = higher value", "how_it_was_run": "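Inhibition values come from growth of compound-treated mutant yeast normalised to vehicle-treated controls.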"}, "[11]": {"assay": "NCI Yeast Anticancer Drug Screen. Data for the wt2 strain (AID 169);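 note: 0% = growth of vehicle-treated yeast cultures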", "conditions": "S. cerevisiae wt2 strain growth inhibition, stronger effect = higher value", "how_it_was_run": "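Inhibition of yeast growth was determined after compound treatment, normalised to controls receiving only vehicle.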"}, "[12]": {"assay": "NCI Yeast Anticancer Drug Screen. Data for the mlh1 strain (AID 171);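 note: 0% = growth of vehicle-treated control cultures of the same strain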", "conditions": "S. cerevisiae mlh1 strain growth inhibition, stronger effect = higher value", "how_it_was_run": "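Vehicle-normalised growth inhibition of a repair- or checkpoint-altered yeast strain following compound treatment.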"}, "[13]": {"assay": "NCI Yeast Anticancer Drug Screen. Data for the sgs1 strain (AID 173);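 note: 0% = growth of vehicle-only control cultures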", "conditions": "S. cerevisiae sgs1 mutant, stronger effect = higher value", "how_it_was_run": "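Screen format: yeast with repair or checkpoint alterations, compound exposure, growth read relative to vehicle.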"}, "[14]": {"assay": "NCI Yeast Anticancer Drug Screen. Data for the mlh1 rad18 strain (AID 175)", "conditions": "S. cerevisiae mlh1 rad18 strain growth inhibition, stronger effect = higher value", "how_it_was_run": "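Vehicle-treated cultures served as the reference for growth inhibition in a yeast strain carrying DNA damage repair alterations exposed to each compound.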"}, "[15]": {"assay": "NCI Yeast Anticancer Drug Screen. Data for the rad18 strain (AID 177)", "conditions": "S. cerevisiae rad18 mutant growth inhibition, stronger effect = higher value", "how_it_was_run": "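Test articles were incubated with altered yeast defective in DNA damage repair. Results are given as inhibition of growth versus vehicle.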"}, "[16]": {"conditions": "at 5.0 µM (retest, dose inferred, filed as 0.5)"}, "[17]": {"conditions": "at 50.0 µM (retest, dose inferred, filed as 5.0)"}}, "note": "Compounds without any hit were thinned out: in the full panel of roughly 79,000, 15% have a hit. A number with no mark means an inactive call. Active and inactive are the calls of the source. Cut-off read from the data, not from the text of the source: active = growth inhibition above about 70%; inactive = the rest."}
{"smiles": "Cc1cc(O)cc(O)c1N=Nc1ccc([N+](=O)[O-])cc1", "values": [{"measurement": "growth inhibition", "setting": "[1]; at 1.2 µM", "result": 5, "unit": "%"}, {"measurement": "growth inhibition", "setting": "[1]; at 3.7 µM", "result": 12, "unit": "%"}, {"measurement": "growth inhibition", "setting": "[1]; at 11.0 µM", "result": 11, "unit": "%"}, {"measurement": "growth inhibition", "setting": "[1]; at 33.0 µM", "result": 20, "unit": "%"}, {"measurement": "growth inhibition", "setting": "[1]; at 100.0 µM", "result": 32, "unit": "%"}, {"measurement": "growth inhibition", "setting": "[2]; at 1.2 µM", "result": 12, "unit": "%"}, {"measurement": "growth inhibition", "setting": "[2]; at 3.7 µM", "result": 17, "unit": "%"}, {"measurement": "growth inhibition", "setting": "[2]; at 11.0 µM", "result": 21, "unit": "%"}, {"measurement": "growth inhibition", "setting": "[2]; at 33.0 µM", "result": 51, "unit": "%"}, {"measurement": "growth inhibition", "setting": "[2]; at 100.0 µM", "result": 62, "unit": "%"}, {"measurement": "growth inhibition", "setting": "[3]; at 1.2 µM", "result": 11, "unit": "%"}, {"measurement": "growth inhibition", "setting": "[3]; at 3.7 µM", "result": 15, "unit": "%"}, {"measurement": "growth inhibition", "setting": "[3]; at 11.0 µM", "result": 23, "unit": "%"}, {"measurement": "growth inhibition", "setting": "[3]; at 33.0 µM", "result": 59, "unit": "%"}, {"measurement": "growth inhibition", "setting": "[3]; at 100.0 µM", "result": 64, "unit": "%"}, {"measurement": "growth inhibition", "setting": "[4]; at 1.2 µM", "result": -6, "unit": "%"}, {"measurement": "growth inhibition", "setting": "[4]; at 3.7 µM", "result": 2, "unit": "%"}, {"measurement": "growth inhibition", "setting": "[4]; [16]", "result": 47, "unit": "%"}, {"measurement": "growth inhibition", "setting": "[4]; at 11.0 µM", "result": -1, "unit": "%"}, {"measurement": "growth inhibition", "setting": "[4]; at 33.0 µM", "result": 18, "unit": "%"}, {"measurement": "growth inhibition", "setting": "[4]; [17]", "result": "98% (active)"}, {"measurement": "growth inhibition", "setting": "[4]; at 50.0 µM", "result": "70.3% (active)"}, {"measurement": "growth inhibition", "setting": "[4]; at 100.0 µM", "result": 31, "unit": "%"}, {"measurement": "growth inhibition", "setting": "[5]; at 1.2 µM", "result": 7, "unit": "%"}, {"measurement": "growth inhibition", "setting": "[5]; at 3.7 µM", "result": 8, "unit": "%"}, {"measurement": "growth inhibition", "setting": "[5]; [16]", "result": 54, "unit": "%"}, {"measurement": "growth inhibition", "setting": "[5]; at 11.0 µM", "result": 8, "unit": "%"}, {"measurement": "growth inhibition", "setting": "[5]; at 33.0 µM", "result": 46, "unit": "%"}, {"measurement": "growth inhibition", "setting": "[5]; [17]", "result": "95% (active)"}, {"measurement": "growth inhibition", "setting": "[5]; at 50.0 µM", "result": 36.1, "unit": "%"}, {"measurement": "growth inhibition", "setting": "[5]; at 100.0 µM", "result": 63, "unit": "%"}, {"measurement": "growth inhibition", "setting": "[6]; at 1.2 µM", "result": -18, "unit": "%"}, {"measurement": "growth inhibition", "setting": "[6]; at 3.7 µM", "result": -21, "unit": "%"}, {"measurement": "growth inhibition", "setting": "[6]; at 11.0 µM", "result": -14, "unit": "%"}, {"measurement": "growth inhibition", "setting": "[6]; at 33.0 µM", "result": 38, "unit": "%"}, {"measurement": "growth inhibition", "setting": "[6]; at 100.0 µM", "result": 61, "unit": "%"}, {"measurement": "growth inhibition", "setting": "[7]; [16]", "result": 3, "unit": "%"}, {"measurement": "growth inhibition", "setting": "[7]; [17]", "result": 25, "unit": "%"}, {"measurement": "growth inhibition", "setting": "[7]; at 50.0 µM", "result": 46.6, "unit": "%"}, {"measurement": "growth inhibition", "setting": "[8]; at 1.2 µM", "result": 24, "unit": "%"}, {"measurement": "growth inhibition", "setting": "[8]; at 3.7 µM", "result": 22, "unit": "%"}, {"measurement": "growth inhibition", "setting": "[8]; at 11.0 µM", "result": 30, "unit": "%"}, {"measurement": "growth inhibition", "setting": "[8]; at 33.0 µM", "result": 42, "unit": "%"}, {"measurement": "growth inhibition", "setting": "[8]; at 100.0 µM", "result": 55, "unit": "%"}, {"measurement": "growth inhibition", "setting": "[9]; [16]", "result": 24, "unit": "%"}, {"measurement": "growth inhibition", "setting": "[9]; [17]", "result": "72% (active)"}, {"measurement": "growth inhibition", "setting": "[9]; at 50.0 µM", "result": "72.7% (active)"}, {"measurement": "growth inhibition", "setting": "[10]; at 1.2 µM", "result": 4, "unit": "%"}, {"measurement": "growth inhibition", "setting": "[10]; at 3.7 µM", "result": 26, "unit": "%"}, {"measurement": "growth inhibition", "setting": "[10]; [16]", "result": 16, "unit": "%"}, {"measurement": "growth inhibition", "setting": "[10]; at 11.0 µM", "result": 43, "unit": "%"}, {"measurement": "growth inhibition", "setting": "[10]; at 33.0 µM", "result": 56, "unit": "%"}, {"measurement": "growth inhibition", "setting": "[10]; [17]", "result": 49, "unit": "%"}, {"measurement": "growth inhibition", "setting": "[10]; at 50.0 µM", "result": 43.1, "unit": "%"}, {"measurement": "growth inhibition", "setting": "[10]; at 100.0 µM", "result": 62, "unit": "%"}, {"measurement": "growth inhibition", "setting": "[11]; at 1.2 µM", "result": 5, "unit": "%"}, {"measurement": "growth inhibition", "setting": "[11]; at 3.7 µM", "result": 11, "unit": "%"}, {"measurement": "growth inhibition", "setting": "[11]; at 11.0 µM", "result": -4, "unit": "%"}, {"measurement": "growth inhibition", "setting": "[11]; at 33.0 µM", "result": 26, "unit": "%"}, {"measurement": "growth inhibition", "setting": "[11]; at 100.0 µM", "result": 45, "unit": "%"}, {"measurement": "growth inhibition", "setting": "[12]; at 1.2 µM", "result": -10, "unit": "%"}, {"measurement": "growth inhibition", "setting": "[12]; at 3.7 µM", "result": -2, "unit": "%"}, {"measurement": "growth inhibition", "setting": "[12]; at 11.0 µM", "result": -3, "unit": "%"}, {"measurement": "growth inhibition", "setting": "[12]; at 33.0 µM", "result": 23, "unit": "%"}, {"measurement": "growth inhibition", "setting": "[12]; at 100.0 µM", "result": 33, "unit": "%"}, {"measurement": "growth inhibition", "setting": "[13]; at 1.2 µM", "result": -3, "unit": "%"}, {"measurement": "growth inhibition", "setting": "[13]; at 3.7 µM", "result": -2, "unit": "%"}, {"measurement": "growth inhibition", "setting": "[13]; at 11.0 µM", "result": 4, "unit": "%"}, {"measurement": "growth inhibition", "setting": "[13]; at 33.0 µM", "result": 32, "unit": "%"}, {"measurement": "growth inhibition", "setting": "[13]; at 100.0 µM", "result": 47, "unit": "%"}, {"measurement": "growth inhibition", "setting": "[14]; [16]", "result": 48, "unit": "%"}, {"measurement": "growth inhibition", "setting": "[14]; [17]", "result": "99% (active)"}, {"measurement": "growth inhibition", "setting": "[14]; at 50.0 µM", "result": 55.8, "unit": "%"}, {"measurement": "growth inhibition", "setting": "[15]; at 1.2 µM", "result": 5, "unit": "%"}, {"measurement": "growth inhibition", "setting": "[15]; at 3.7 µM", "result": 3, "unit": "%"}, {"measurement": "growth inhibition", "setting": "[15]; at 11.0 µM", "result": 8, "unit": "%"}, {"measurement": "growth inhibition", "setting": "[15]; at 33.0 µM", "result": 11, "unit": "%"}, {"measurement": "growth inhibition", "setting": "[15]; at 100.0 µM", "result": 32, "unit": "%"}]}
